# Measurements published in PubChem BioAssay (NCATS).
# Where “and” joins values, the source holds several entries; their conditions need not be identical. Identical values can stand only once. Calls of active or inactive are those of the source. Where a call stands in place of a potency, no number is given. Unless noted, the call rests on the fitted dose curve; in most records, active means well fitted inhibition curve with a large enough effect; inconclusive means small, poorly fitted or top-dose-only effect; inactive means flat fitted curve, though single readings scatter.
# Key:
# [1] = target: Ubiquitin carboxyl-terminal hydrolase 1 (Homo sapiens) (UniProt O94782); experiment: Inhibitors of USP1/UAF1: Pilot qHTS (AID 504865); further: nearly all actives have a fitted effect of over 35% in size; further: potency means the concentration at half of the fitted maximal effect
# Procedure, shortened: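 Deubiquitinase activity followed as kinetic rhodamine fluorescence release from 150 nM Ub-Rho. 1 nM USP1/UAF1 with compound, after 15 min room-temperature preincubation, in HEPES pH 7.8 buffer containing TCEP, EDTA, BSA and Tween-20.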
# [2] = target: DNA dC->dU-editing enzyme APOBEC-3G (Homo sapiens) (UniProt Q9HC16); experiment: qHTS for inhibitors of Vif-A3G interactions: Validation (AID 588379)
# Procedure, shortened: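 HeLa cells stably expressing Vif and A3G-eYFP, 700 cells/well, incubated overnight at 37 deg C, then exposed to compound overnight at 37 deg C. Inhibition of Vif-mediated degradation read as increased yellow fluorescence (Ex 488/Em 500-530) by laser-scanning cytometry.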
# [3] = target: Estrogen receptor (Homo sapiens) (UniProt P03372); experiment: qHTS assay for small molecule antagonists of estrogen receptor alpha signaling (AID 588513; active means well fitted curve in the direction sought with a large enough effect in the signal ratio, with a control signal flat, not every such curve was filed as active; inconclusive means small, poorly fitted or top-dose-only effect, or effect the other way, or a change in a side signal; inactive means no such curve, though single readings can be large or run the other way; the % refers to the signal ratio; further: potency means the concentration at half of the fitted maximal effect)
# Procedure, shortened: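 Antagonist mode: inhibition of 0.5 nM 17-beta-estradiol-driven beta-lactamase reporter in HEK 293 ER-alpha-UAS-bla cells, 18 h at 37C, CCF4 readout after 2 h at RT. Normalised to estradiol and DMSO; titration fitted to Hill.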
# [4] = target: Estrogen receptor (Homo sapiens) (UniProt P03372); experiment: qHTS assay for small molecule agonists of estrogen receptor alpha signaling (AID 588514; calls by dose curve; further: nearly all actives have a fitted effect of over 70% in size)
# Procedure, shortened: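 Reporter-gene assay. […] controls beta-lactamase in HEK 293 GripTite cells; after 18 hrs with compound, CCF4 substrate is added for 2 hrs and fluorescence is read.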
# [5] = qHTS assay for small molecule antagonists of peroxisome proliferator-activated receptor delta signaling (AID 588535; active means well fitted inhibition curve with a large enough effect in the signal ratio, with a control signal flat, not every such curve was filed as active; inconclusive means small, poorly fitted or top-dose-only effect, or effect the other way, or a change in a side signal; inactive means no such curve, though single readings can be large or run the other way; the % refers to the signal ratio;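 on max response: cells co-treated with a PPAR-delta agonist as stimulator during compound exposure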); conditions: HEK293T PPARd-UAS-bla, beta-lactamase FRET ratio, 18 h; 460 nm channel
# Procedure, shortened: (§1)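 GeneBLAzer PPAR-delta-UAS-bla HEK293T cells in medium with 2% charcoal/dextran FBS were preincubated 5 hrs at 37 C, then given compounds, incubated 18 hrs at 37 C, and read by CCF4 beta-lactamase fluorescence; IC50 from Hill fits.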
# [6] = target: Peroxisome proliferator-activated receptor delta (Homo sapiens) (UniProt Q03181); experiment: as above
# Procedure, shortened: as §1
# [7] = target: Peroxisome proliferator-activated receptor gamma (Homo sapiens) (UniProt P37231); experiment: qHTS assay for small molecule agonists of peroxisome proliferator-activated receptor gamma signaling (AID 588536; active means well fitted curve in the direction sought with a large enough effect in the signal ratio, with a control signal flat, not every such curve was filed as active; inconclusive means small, poorly fitted or top-dose-only effect, or effect the other way, or a change in a side signal; inactive means no such curve, though single readings can be large or run the other way; the % refers to the signal ratio)
# Procedure, shortened: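 PPAR-gamma-UAS-bla HEK293 cells in medium with 1% charcoal/dextran-treated FBS were exposed to compounds for 16 h at 37 C. Beta-lactamase activity was read with CCF4 substrate (405 nm excitation, 460/530 nm emission).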
# [8] = qHTS assay for small molecule agonists of retinoid X receptor alpha signaling (AID 588544); conditions: HEK293T RXRa-UAS-bla, beta-lactamase reporter, 18 h; 530 nm emission
# [9] = target: Bile acid receptor (Homo sapiens) (UniProt Q96RI1); experiment: qHTS assay for small molecule antagonists of farnesoid X receptor signaling (AID 588526; calls by dose curve)
# Procedure, shortened: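 Concentration-response titrations were fitted to the Hill equation for half-maximal inhibition and maximal response, with data normalised to 50 uM chenodeoxycholic acid and DMSO control wells. Cells: FXR-UAS-bla HEK293T, dialyzed FBS.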
# [10] = target: Glucocorticoid receptor (Homo sapiens) (UniProt P04150); experiment: qHTS assay for small molecule antagonists of glucocorticoid receptor signaling (AID 588533; active means well fitted inhibition curve with a large enough effect in the signal ratio, with a control signal flat, not every such curve was filed as active; inconclusive means small, poorly fitted or top-dose-only effect, or effect the other way, or a change in a side signal; the % refers to the signal ratio;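 further: cells stimulated with 2 nM dexamethasone as agonist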)
# Procedure, shortened: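 Antagonist-mode qHTS: compound titrations added to GRE-bla HeLa cells, then dexamethasone 2 nM final; 18 h, 37 C. CCF4 FRET fluorescence normalized to dexamethasone and DMSO; IC50 from Hill fit.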
# [11] = target: Glucocorticoid receptor (Homo sapiens) (UniProt P04150); experiment: qHTS assay for small molecule agonists of glucocorticoid receptor signaling (AID 588532; active means well fitted curve in the direction sought with a large enough effect in the signal ratio, with a control signal flat; inconclusive means small, poorly fitted or top-dose-only effect, or a change in a side signal; inactive means no such curve, though single readings can be large or run the other way; the % refers to the signal ratio); conditions: HeLa MMTV-bla, beta-lactamase ratio, agonist, 18 h; stronger effect = higher value; percent of dexamethasone control, DMSO zero
# Procedure, shortened: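 Stimulation of a glucocorticoid response element-driven beta-lactamase gene was measured in HeLa cells. Responses were scaled between DMSO basal and 0.1 uM dexamethasone, then fitted for half-maximal stimulation.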
# [12] = target: Vitamin D3 receptor (Homo sapiens) (UniProt P11473); experiment: qHTS assay for small molecule antagonists of vitamin D receptor signaling (AID 588541; calls by dose curve;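 further: receptor activated by calcitriol during compound treatment; series mostly up to about 77 µM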)
# Procedure, shortened: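 VDR-UAS-bla HEK293T cells (2000/well, 2% charcoal-stripped FBS) were treated with titrated compounds plus 1-alpha,25-dihydroxyvitamin D3 (50 nM or 3 nM final) for 16 h at 37 C. CCF4 beta-lactamase fluorescence was read; Hill fits gave IC50.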
# [13] = target: Peroxisome proliferator-activated receptor gamma (Homo sapiens) (UniProt P37231); experiment: qHTS assay for small molecule antagonists of peroxisome proliferator-activated receptor gamma signaling (AID 588537; active means well fitted inhibition curve with a large enough effect in the signal ratio, with a control signal flat, not every such curve was filed as active; inconclusive means small, poorly fitted or top-dose-only effect, or effect the other way, or a change in a side signal; the % refers to the signal ratio; further: potency means the concentration at half of the fitted maximal effect)
# Procedure, shortened: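 PPAR-gamma-UAS-bla HEK293 cells (3000/well, 1% charcoal/dextran-stripped FBS) were preincubated 6-6.5 h at 37 C, given titrated compounds, then stimulated with 50 nM rosiglitazone for 16 h. Beta-lactamase activity was read with CCF4 dye; IC50 came from Hill fits.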
# DNA dC->dU-editing enzyme APOBEC-3G (Homo sapiens), sequence (Q9HC16 whole entry, looked up): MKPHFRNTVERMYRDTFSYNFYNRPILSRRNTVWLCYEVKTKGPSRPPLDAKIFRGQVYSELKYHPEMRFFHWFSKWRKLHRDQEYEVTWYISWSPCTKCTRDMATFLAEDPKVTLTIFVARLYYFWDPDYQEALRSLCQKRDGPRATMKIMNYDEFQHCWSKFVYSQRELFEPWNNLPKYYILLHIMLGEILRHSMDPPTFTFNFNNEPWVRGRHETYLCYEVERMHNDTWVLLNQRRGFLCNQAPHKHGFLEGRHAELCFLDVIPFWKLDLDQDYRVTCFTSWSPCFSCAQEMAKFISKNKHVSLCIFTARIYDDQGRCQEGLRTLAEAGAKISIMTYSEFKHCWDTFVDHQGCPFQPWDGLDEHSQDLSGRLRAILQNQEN
# Peroxisome proliferator-activated receptor delta (Homo sapiens), sequence (Q03181 whole entry, looked up): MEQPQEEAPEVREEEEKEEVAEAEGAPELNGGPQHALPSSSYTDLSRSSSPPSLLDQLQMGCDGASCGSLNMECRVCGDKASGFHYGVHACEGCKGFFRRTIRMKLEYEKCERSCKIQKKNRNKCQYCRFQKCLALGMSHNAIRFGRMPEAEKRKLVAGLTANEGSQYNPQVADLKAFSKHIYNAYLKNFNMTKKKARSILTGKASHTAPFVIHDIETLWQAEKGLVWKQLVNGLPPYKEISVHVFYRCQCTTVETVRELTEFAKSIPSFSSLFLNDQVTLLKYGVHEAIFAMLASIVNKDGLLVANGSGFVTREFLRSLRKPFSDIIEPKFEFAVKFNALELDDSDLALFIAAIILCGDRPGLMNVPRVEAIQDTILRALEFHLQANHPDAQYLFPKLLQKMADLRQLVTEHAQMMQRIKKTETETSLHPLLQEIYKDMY
# Ubiquitin carboxyl-terminal hydrolase 1 (Homo sapiens), sequence (O94782 whole entry, looked up): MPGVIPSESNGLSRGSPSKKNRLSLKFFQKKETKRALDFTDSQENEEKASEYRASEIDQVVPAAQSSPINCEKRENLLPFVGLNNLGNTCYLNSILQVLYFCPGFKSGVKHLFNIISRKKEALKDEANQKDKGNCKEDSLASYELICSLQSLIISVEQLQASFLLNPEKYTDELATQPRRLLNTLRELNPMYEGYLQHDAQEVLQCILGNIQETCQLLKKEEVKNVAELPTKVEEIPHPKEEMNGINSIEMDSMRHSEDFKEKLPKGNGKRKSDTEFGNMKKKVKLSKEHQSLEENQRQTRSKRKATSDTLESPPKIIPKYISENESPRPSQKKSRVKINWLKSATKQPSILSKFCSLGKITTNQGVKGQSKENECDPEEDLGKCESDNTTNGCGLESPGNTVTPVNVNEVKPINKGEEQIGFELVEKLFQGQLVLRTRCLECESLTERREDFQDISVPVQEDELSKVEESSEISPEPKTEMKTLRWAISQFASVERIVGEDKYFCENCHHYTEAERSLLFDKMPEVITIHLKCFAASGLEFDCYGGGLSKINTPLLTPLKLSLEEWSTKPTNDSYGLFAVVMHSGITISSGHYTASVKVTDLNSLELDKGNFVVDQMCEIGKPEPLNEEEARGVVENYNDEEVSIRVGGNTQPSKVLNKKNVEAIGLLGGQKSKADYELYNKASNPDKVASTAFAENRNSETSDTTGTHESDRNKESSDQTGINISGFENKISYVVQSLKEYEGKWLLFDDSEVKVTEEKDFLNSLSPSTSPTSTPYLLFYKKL
# Bile acid receptor (Homo sapiens), sequence (Q96RI1 whole entry, looked up): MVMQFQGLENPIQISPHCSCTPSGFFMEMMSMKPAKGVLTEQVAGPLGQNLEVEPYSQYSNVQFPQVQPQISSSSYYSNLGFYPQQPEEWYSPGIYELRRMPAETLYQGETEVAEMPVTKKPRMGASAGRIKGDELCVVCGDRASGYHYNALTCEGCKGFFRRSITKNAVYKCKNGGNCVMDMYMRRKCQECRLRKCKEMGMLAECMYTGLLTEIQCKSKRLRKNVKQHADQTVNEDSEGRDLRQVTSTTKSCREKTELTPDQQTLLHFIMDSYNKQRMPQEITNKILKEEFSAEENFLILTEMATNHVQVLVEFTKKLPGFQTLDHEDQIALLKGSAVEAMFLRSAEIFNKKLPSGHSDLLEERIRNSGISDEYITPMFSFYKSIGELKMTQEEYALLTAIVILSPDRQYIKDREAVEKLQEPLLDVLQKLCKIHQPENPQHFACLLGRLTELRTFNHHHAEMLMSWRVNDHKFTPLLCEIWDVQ
# Glucocorticoid receptor (Homo sapiens), sequence (P04150 whole entry, looked up): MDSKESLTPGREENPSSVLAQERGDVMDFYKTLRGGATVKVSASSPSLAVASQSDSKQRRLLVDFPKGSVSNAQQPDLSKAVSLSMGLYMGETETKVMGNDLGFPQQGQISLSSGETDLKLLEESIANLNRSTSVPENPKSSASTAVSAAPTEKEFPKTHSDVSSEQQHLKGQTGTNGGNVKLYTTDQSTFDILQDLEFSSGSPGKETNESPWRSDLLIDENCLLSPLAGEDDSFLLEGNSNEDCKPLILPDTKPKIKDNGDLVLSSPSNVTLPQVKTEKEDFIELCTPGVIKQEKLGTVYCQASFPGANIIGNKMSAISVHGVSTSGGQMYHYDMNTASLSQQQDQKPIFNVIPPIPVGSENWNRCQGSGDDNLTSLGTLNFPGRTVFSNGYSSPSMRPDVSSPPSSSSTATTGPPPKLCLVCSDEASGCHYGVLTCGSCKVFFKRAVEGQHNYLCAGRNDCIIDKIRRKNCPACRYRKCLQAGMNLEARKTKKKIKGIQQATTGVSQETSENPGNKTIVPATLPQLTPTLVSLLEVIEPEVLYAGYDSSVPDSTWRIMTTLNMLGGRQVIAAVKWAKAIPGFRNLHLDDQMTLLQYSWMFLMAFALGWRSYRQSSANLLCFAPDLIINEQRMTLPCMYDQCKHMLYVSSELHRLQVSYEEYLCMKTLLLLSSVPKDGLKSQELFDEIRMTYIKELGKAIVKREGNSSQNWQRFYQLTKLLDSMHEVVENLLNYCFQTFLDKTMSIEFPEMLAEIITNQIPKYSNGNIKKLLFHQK
# Vitamin D3 receptor (Homo sapiens), sequence (P11473 whole entry, looked up): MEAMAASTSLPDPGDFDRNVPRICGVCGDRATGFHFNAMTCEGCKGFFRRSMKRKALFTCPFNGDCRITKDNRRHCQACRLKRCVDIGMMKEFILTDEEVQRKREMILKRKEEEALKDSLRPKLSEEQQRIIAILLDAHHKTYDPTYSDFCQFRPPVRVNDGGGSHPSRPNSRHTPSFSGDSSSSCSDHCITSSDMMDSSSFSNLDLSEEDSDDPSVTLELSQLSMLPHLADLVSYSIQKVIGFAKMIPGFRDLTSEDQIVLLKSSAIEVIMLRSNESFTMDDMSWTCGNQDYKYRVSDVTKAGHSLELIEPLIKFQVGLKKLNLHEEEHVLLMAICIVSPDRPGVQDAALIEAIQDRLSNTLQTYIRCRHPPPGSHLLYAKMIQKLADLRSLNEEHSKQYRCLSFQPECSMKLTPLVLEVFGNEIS
# Peroxisome proliferator-activated receptor gamma (Homo sapiens), sequence (P37231 whole entry, looked up): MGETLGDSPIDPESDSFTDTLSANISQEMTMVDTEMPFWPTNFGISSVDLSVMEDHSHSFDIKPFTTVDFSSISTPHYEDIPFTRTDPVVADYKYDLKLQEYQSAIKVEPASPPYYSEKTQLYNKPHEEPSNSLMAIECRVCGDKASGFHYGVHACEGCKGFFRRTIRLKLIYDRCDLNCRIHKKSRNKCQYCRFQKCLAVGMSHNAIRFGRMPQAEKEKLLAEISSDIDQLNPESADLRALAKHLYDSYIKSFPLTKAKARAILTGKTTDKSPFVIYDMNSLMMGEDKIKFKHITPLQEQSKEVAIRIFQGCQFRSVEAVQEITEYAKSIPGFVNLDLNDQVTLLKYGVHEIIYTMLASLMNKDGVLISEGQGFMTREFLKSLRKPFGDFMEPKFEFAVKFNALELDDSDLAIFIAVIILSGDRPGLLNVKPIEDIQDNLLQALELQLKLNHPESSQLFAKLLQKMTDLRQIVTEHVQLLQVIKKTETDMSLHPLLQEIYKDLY
# Estrogen receptor (Homo sapiens), sequence (P03372 whole entry, looked up): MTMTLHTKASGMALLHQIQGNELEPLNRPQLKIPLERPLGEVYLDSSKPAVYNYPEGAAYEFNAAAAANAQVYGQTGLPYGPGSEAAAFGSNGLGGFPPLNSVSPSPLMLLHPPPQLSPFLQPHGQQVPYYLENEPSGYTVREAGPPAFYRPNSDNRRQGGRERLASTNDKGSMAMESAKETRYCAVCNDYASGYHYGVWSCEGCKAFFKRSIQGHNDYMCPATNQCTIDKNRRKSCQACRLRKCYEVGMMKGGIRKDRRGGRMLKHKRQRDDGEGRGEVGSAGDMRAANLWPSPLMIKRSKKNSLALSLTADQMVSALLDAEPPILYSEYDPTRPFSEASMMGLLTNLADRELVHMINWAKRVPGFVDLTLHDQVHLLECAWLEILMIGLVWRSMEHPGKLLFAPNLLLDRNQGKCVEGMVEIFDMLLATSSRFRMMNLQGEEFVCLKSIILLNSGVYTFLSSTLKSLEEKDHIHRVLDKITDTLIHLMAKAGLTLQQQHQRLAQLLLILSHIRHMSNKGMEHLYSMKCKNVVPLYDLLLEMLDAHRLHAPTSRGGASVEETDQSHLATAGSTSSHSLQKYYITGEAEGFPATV
smiles,measurement,setting,value
NC(=O)c1cccnc1,Potency,[1],inactive
COc1cc([C@@H]2c3cc4c(cc3[C@H](O)[C@H]3COC(=O)[C@H]23)OCO4)cc(OC)c1OC,outcome,[2],inactive
Cc1ncc([N+](=O)[O-])n1CCO,Potency,[1],inactive
same,Potency,[3],inactive
same,outcome,[4],inactive
same,max response,[5],-0.982%
same,outcome,[6],inactive
same,outcome,[7],inactive
same,max response,[8],1.6%
CC(C)Cn1cnc2c(N)nc3ccccc3c21,Potency,[1],inactive
Cn1nnc2c(C(N)=O)ncn2c1=O,Potency,[1],inactive
CCOC(=O)c1ccc(OC(=O)CCCCCN=C(N)N)cc1,Potency,[1],inactive
same,outcome,[2],inactive
CC1=NN(c2ccccc2)C(=O)C1,Potency,[1],inactive
same,outcome,[2],inactive
same,Potency,[3],inactive
same,outcome,[4],inactive
same,outcome,[9],inactive
same,outcome,[10],inactive
same,max response,[5],-24.3%
same,outcome,[6],inactive
same,outcome,[7],inactive
Cc1ccnc2c1NC(=O)c1cccnc1N2C1CC1,Potency,[1],inactive
same,outcome,[9],inactive
same,activation,[11],-5.33% (inactive)
same,outcome,[10],inactive
same,max response,[5],14.9%
same,outcome,[6],inactive
same,outcome,[7],inactive
same,outcome,[12],inactive
same,max response,[8],12%
Cc1noc(NS(=O)(=O)c2ccc(N)cc2)c1C,Potency,[1],inactive
same,outcome,[2],inactive
same,Potency,[3],inactive
same,outcome,[4],inactive
same,outcome,[9],inactive
same,max response,[5],23.8% and 11.7%
same,outcome,[6],inactive
same,outcome,[7],inactive
same,Potency,[13],inactive
same,max response,[8],3.43%
O=S(=O)(c1cccc2cnccc12)N1CCCNCC1,Potency,[1],inactive
same,outcome,[2],inactive
C[C@]12C=CC(=O)C=C1CC[C@@H]1[C@@H]2C(=O)C[C@@]2(C)[C@H]1CC[C@]2(O)C(=O)CO,Potency,[1],inactive
same,Potency,[3],inactive
same,outcome,[4],inactive
same,outcome,[7],inactive
same,outcome,[12],inactive
same,max response,[8],13.7%
CNCC[C@H](Oc1cccc2ccccc12)c1cccs1,Potency,[1],inactive
O=C(O)c1cc(=O)[nH]c(=O)[nH]1,Potency,[1],inactive
same,Potency,[3],inactive
same,activation,[11],-4.81% (inactive)
same,outcome,[7],inactive
same,max response,[8],0.884%
O=c1oc2c(O)c(O)cc3c(=O)oc4c(O)c(O)cc1c4c23,outcome,[2],inactive
N=C(N)c1ccc(OCCCCCOc2ccc(C(=N)N)cc2)cc1,Potency,[1],inactive
same,Potency,[3],inactive
same,outcome,[4],inactive
same,activation,[11],-5.79% (inactive) and -1.59% (inactive)
same,outcome,[10],inactive
same,max response,[5],-25.7%
same,outcome,[6],inactive
same,outcome,[12],inactive
same,max response,[8],18.8%
CCc1cc(C(N)=S)ccn1,Potency,[1],inactive
same,activation,[11],1.04% (inactive)
same,outcome,[10],inactive
same,max response,[5],-62.7% and 18.6%
same,outcome,[6],inactive
same,outcome,[12],inactive
same,max response,[8],-5.67%
NC(N)=NC(N)=NCCc1ccccc1,Potency,[1],inactive
same,Potency,[3],inactive
same,outcome,[4],inactive
same,activation,[11],10% (inactive) and -5.38% (inactive)
same,max response,[5],-11.9% and 9.95%
same,outcome,[6],inactive
same,outcome,[7],inactive
same,Potency,[13],inactive
same,max response,[8],8.58% and 2.73%
OC(Cn1cncn1)(Cn1cncn1)c1ccc(F)cc1F,Potency,[1],inactive
same,Potency,[3],inactive
same,outcome,[4],inactive
same,activation,[11],0.0878% (inactive)
same,outcome,[10],inactive
same,outcome,[7],inactive
same,Potency,[13],inactive
same,outcome,[12],inactive
same,max response,[8],-28.2%
CN(C)c1ccc(C(=C2C=CC(=[N+](C)C)C=C2)c2ccc(N(C)C)cc2)cc1,Potency,[1],20 µM (active) and 22.4 µM (active)
same,Potency,[3],28.2 µM [inconclusive] (active)
same,activation,[11],-0.396% (inactive) and -10.9% (inactive)
same,Potency,[13],44.7 µM (active)
same,outcome,[12],inactive
O=C(N[C@H](CO)[C@H](O)c1ccc([N+](=O)[O-])cc1)C(Cl)Cl,Potency,[1],inactive
same,outcome,[2],inactive
same,Potency,[3],inactive
same,max response,[5],-4.34% and 5.8%
same,outcome,[6],inactive
same,outcome,[7],inactive
same,Potency,[13],inactive
same,max response,[8],-13.6%
S=P(N1CC1)(N1CC1)N1CC1,Potency,[1],inactive
same,Potency,[3],inactive
same,outcome,[9],inactive
same,activation,[11],-9.54% (inactive)
same,outcome,[10],inactive
same,max response,[5],6.13%
same,outcome,[6],inactive
same,outcome,[7],inactive
same,Potency,[13],inactive
same,outcome,[12],inactive
same,max response,[8],-19.8%
CC(=O)CC(c1ccccc1)c1c(O)c2ccccc2oc1=O (stereo not given),Potency,[1],inactive
same,max response,[8],2.14%
CC[C@H](NC(C)C)[C@H](O)c1ccc(O)c2[nH]c(=O)ccc12,Potency,[1],inactive
same,outcome,[2],inactive
Cc1cccc(Nc2ccncc2S(=O)(=O)NC(=O)NC(C)C)c1,Potency,[1],inactive
COc1ccc2cc3[n+](cc2c1OC)CCc1cc2c(cc1-3)OCO2,Potency,[1],inactive
same,Potency,[3],inactive
same,activation,[11],1.14% (inactive)
same,outcome,[7],inactive
same,outcome,[12],inactive
CC(=O)Oc1ccccc1C(=O)Nc1ncc([N+](=O)[O-])s1,Potency,[1],inactive
same,Potency,[3],inactive
same,activation,[11],-4.89% (inactive)
same,max response,[5],-31.7%
same,outcome,[6],inactive
CN(C)CCc1c[nH]c2ccc(CS(=O)(=O)N3CCCC3)cc12,Potency,[1],inactive
CC[C@H](C)C(=O)O[C@H]1C[C@@H](C)C=C2C=C[C@H](C)[C@H](CC[C@@H]3C[C@@H](O)CC(=O)O3)[C@H]21,Potency,[3],inactive
same,outcome,[4],inactive
same,activation,[11],-4.54% (inactive)
same,outcome,[7],inactive
same,outcome,[12],inactive
